The list is not random: actives were taken first. Their share in the collection is about 1.4%.
SARS 3CLpro inh = SARS-CoV 3CLpro protease inhibitors, primary screen, biochemical, quenched FRET; recombinant SARS-CoV 3CLpro, quenched FRET peptide cleavage; Replicase polyprotein 1ab (Severe acute respiratory syndrome coronavirus), P0C6X7; 0.14% of 290,000 active; inhibition, % at 6 µM; AID 1706, 2009; in the data active = inhibition above about 12%
CCHF vOTU inh = CCHFV vOTU protease inhibitors, primary screen, biochemical, Pep-AMC substrate, fluorescence; AID 651958, 2012; 0.55% of 370,000 active; Crimean-Congo hemorrhagic fever virus L polyprotein viral ovarian tumor (vOTU) protease …; inhibition, % at 11.5 µM; in the data active = inhibition above about 30%; also: 0% = vehicle wells with enzyme and 100% = no enzyme wells
MazEF act = activators of E. coli MazEF toxin-antitoxin RNase, primary screen, biochemical, fluorescence, uHTS | 0.32% of 350,000 active | FAM/BHQ RNA-DNA oligo cleavage fluorescence, 5 h | Endoribonuclease toxin MazF (Escherichia coli (strain K12)), P0AE70 | activation, % at 20 µM; in the data active = activation above about 50%
Target sequence (P0AE70 whole entry, looked up): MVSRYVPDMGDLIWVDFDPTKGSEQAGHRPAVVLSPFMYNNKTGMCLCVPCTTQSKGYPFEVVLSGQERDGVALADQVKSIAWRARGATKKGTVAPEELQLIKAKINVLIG
BJeLR lethal = MLPCN primary cell-based screen for lethality selective to Ras in HRASV12 cells; BJeLR (HRASV12) viability, CellTiter-Glo ATP luminescence, 48 h; AID 1554, 2009; 0.17% of 300,000 active; inhibition, % (concentration not given with the values); in the data active = inhibition above about 50%
DUSP3 inh = VHR1 phosphatase inhibitors, primary screen, biochemical, absorbance, uHTS; recombinant VHR phosphatase, pNPP absorbance; AID 1654, 2009; inhibition, % at 13.3 µM; 0.52% of 290,000 active; Dual specificity protein phosphatase 3 (Homo sapiens), P51452; in the data active = inhibition above about 50%
Target sequence (P51452 whole entry, looked up): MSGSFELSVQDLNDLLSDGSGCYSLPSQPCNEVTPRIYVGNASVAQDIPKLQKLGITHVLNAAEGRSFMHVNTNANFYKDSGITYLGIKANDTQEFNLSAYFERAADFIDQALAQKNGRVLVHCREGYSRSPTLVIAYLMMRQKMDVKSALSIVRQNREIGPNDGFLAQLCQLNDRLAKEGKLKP
Active calls of the source: *.

How did COc1ccc(S(=O)(=O)N(C)CC(=O)N2CCCCC2)cc1Cl do in these assays?
SARS 3CLpro inh: 2; CCHF vOTU inh: 11; MazEF act: 1; BJeLR lethal: 1; DUSP3 inh: -8

Results for c1coc(Cn2nnnc2CN2CCN(C3CCCC3)CC2)c1 ?
SARS 3CLpro inh: -3; CCHF vOTU inh: 5; MazEF act: 102*; BJeLR lethal: 2; DUSP3 inh: 12

What do the screens show for `COC(=O)c1ccccc1NC(=O)Cn1cnc2c(cnn2-c2ccccc2)c1=O`?
SARS 3CLpro inh: 2; MazEF act: 63*; BJeLR lethal: 6; DUSP3 inh: 16

How did CN(Cc1ccccc1)C(=O)c1cn(C)c2ccc(S(=O)(=O)N3CCCC3)cc2c1=O do in these assays?
SARS 3CLpro inh: -4; CCHF vOTU inh: 5; MazEF act: -18; BJeLR lethal: -5; DUSP3 inh: 51*

Results for CC(C)(C)NC(=O)CSCc1ccc(Br)cc1 ?
SARS 3CLpro inh: -2; CCHF vOTU inh: -3; MazEF act: -6; BJeLR lethal: -8; DUSP3 inh: 53*

How did COc1ccc(/C=C/C(=O)NC(=S)N2CCN(C)CC2)cc1 do in these assays?
SARS 3CLpro inh: -2; CCHF vOTU inh: 9; MazEF act: 51*; BJeLR lethal: 2; DUSP3 inh: 12

How did Cc1cc(C)c(NC(=O)Cn2nnc(C(=O)NCc3ccc4c(c3)OCO4)c2N)c(C)c1 do in these assays?
SARS 3CLpro inh: 2; MazEF act: 70*; BJeLR lethal: 5; DUSP3 inh: -7

What do the screens show for `O=C(C1CCN(S(=O)(=O)c2ccc3[nH]c(=O)oc3c2)CC1)N1CCCC1`?
CCHF vOTU inh: -2

How did Cc1ccccc1Nc1cc2ccccc2c(=O)[nH]1 do in these assays?
SARS 3CLpro inh: -5; MazEF act: 3; BJeLR lethal: 3; DUSP3 inh: 21

What do the screens show for `OC(c1ccc(Cl)c(Cl)c1)c1ncc(-c2ccc(Cl)cc2)[nH]1` (stereo not drawn)?
CCHF vOTU inh: 7

What do the screens show for `CCOCCOC(=O)c1[nH]c2c(c1C)C(=O)CC(c1cccs1)C2` (stereo not drawn)?
SARS 3CLpro inh: 0; CCHF vOTU inh: 6; MazEF act: 7; BJeLR lethal: 65*; DUSP3 inh: 20

Results for COC(=O)c1ccccc1NC1=C/C(=N\S(=O)(=O)c2ccc(C(=O)O)cc2)c2ccccc2C1=O ?
SARS 3CLpro inh: 6; MazEF act: -24; BJeLR lethal: 5; DUSP3 inh: 6

How did O=C(c1cccs1)c1no[n+]([O-])c1C(=O)c1cccs1 do in these assays?
SARS 3CLpro inh: 2; MazEF act: -6; BJeLR lethal: 71*

What do the screens show for `N#Cc1c(C(F)(F)F)cc(-c2cccs2)nc1SCc1cccnc1`?
SARS 3CLpro inh: 0; CCHF vOTU inh: -4; MazEF act: 6; BJeLR lethal: 4; DUSP3 inh: 13

Results for COc1ccc(C2(c3ccc(OC)cc3)NC(=O)N(CC(=O)Nc3cc(C)ccc3OC)C2=O)cc1 ?
SARS 3CLpro inh: 0; CCHF vOTU inh: 13; MazEF act: -1; BJeLR lethal: 8; DUSP3 inh: 57*

Results for CCCCCCNC(=O)C(C#N)c1nc2ccccc2nc1N1CCCC1 (stereo not drawn) ?
SARS 3CLpro inh: 2; CCHF vOTU inh: -3; MazEF act: 370*; BJeLR lethal: 1; DUSP3 inh: 32

Results for O=[N+]([O-])c1cc(S(=O)(=O)N2CCCCC2)ccc1NCc1cccc(Cl)c1 ?
SARS 3CLpro inh: 0; CCHF vOTU inh: 2; MazEF act: -7; BJeLR lethal: 12; DUSP3 inh: 51*

How did Cc1c2ccncc2c(C)c2c1[nH]c1ccccc12 do in these assays?
SARS 3CLpro inh: -9; MazEF act: -17; BJeLR lethal: 19; DUSP3 inh: 9

Results for COc1ccc(NS(=O)(=O)c2cccc3nsnc23)cc1OC ?
SARS 3CLpro inh: 3; CCHF vOTU inh: -5; MazEF act: 12; BJeLR lethal: 1; DUSP3 inh: 51*

What do the screens show for `Cc1ccccc1NC(=O)OC1CCC12CCCCC2` (stereo not drawn)?
CCHF vOTU inh: 4

How did O=C(Cc1cc(=O)[nH][nH]1)N/N=C/c1ccccc1C(F)(F)F do in these assays?
CCHF vOTU inh: 1

Results for Cc1cccc(NC(=O)NN(C(=O)c2ccccc2Cl)C(C)(C)C)c1 ?
CCHF vOTU inh: -6

What do the screens show for `CCOc1ccc2oc(C(=O)NCC3CCCO3)c(C)c2c1` (stereo not drawn)?
SARS 3CLpro inh: -3; CCHF vOTU inh: -18; MazEF act: 3; BJeLR lethal: -18; DUSP3 inh: 5

Results for CC1CCC2(CCC(=O)N2CCCOC(=O)c2ccccc2)CC1 (stereo not drawn) ?
CCHF vOTU inh: 25

How did Cc1ccc(NS(=O)(=O)c2ccc(NC(=O)c3cccs3)cc2)c(C)c1 do in these assays?
SARS 3CLpro inh: 6; CCHF vOTU inh: 5; MazEF act: 53*; BJeLR lethal: 2; DUSP3 inh: -8

Results for Cc1ccc(S(=O)(=O)Cc2ccc(C(=O)N3CCc4ccccc4C3)o2)cc1 ?
SARS 3CLpro inh: 0; CCHF vOTU inh: 0; MazEF act: -1; BJeLR lethal: -2; DUSP3 inh: 54*

How did COc1ccc(-c2cn3cc(Cl)ccc3n2)cc1OC do in these assays?
SARS 3CLpro inh: 1; CCHF vOTU inh: -62; MazEF act: 9; BJeLR lethal: 1; DUSP3 inh: 53*

How did CNC[C@@H](CC1CCCCC1)NC[C@H](CC(C)C)NCCc1cccc(C(F)(F)F)c1 do in these assays?
SARS 3CLpro inh: 6; CCHF vOTU inh: 10; MazEF act: 16; BJeLR lethal: 54*; DUSP3 inh: 21

How did CCCCc1c(C)c(C#N)c2nc3ccccc3n2c1Cl do in these assays?
SARS 3CLpro inh: 5; BJeLR lethal: 128*; DUSP3 inh: 12

Results for CCn1nc(C)cc1C(=O)N1CCCC(C(=O)c2ccc(Oc3ccccc3)cc2)C1 (stereo not drawn) ?
SARS 3CLpro inh: 5; CCHF vOTU inh: 11; MazEF act: -12; BJeLR lethal: 1; DUSP3 inh: 57*

Results for COc1ccc(NC(=O)CSc2nc3n[nH]c(C)c3c(=N)n2-c2ccc(Cl)c(C)c2)cc1OC ?
SARS 3CLpro inh: 4; MazEF act: 111*; BJeLR lethal: 4; DUSP3 inh: 4

What do the screens show for `O=C(Nc1nccs1)c1ccc(NC(=O)C2CC=CCC2C(=O)O)cc1` (stereo not drawn)?
SARS 3CLpro inh: 3; CCHF vOTU inh: 14; MazEF act: 1; BJeLR lethal: -6; DUSP3 inh: 53*

How did CN(C)S(=O)(=O)c1cccc(-c2nn(-c3ccccc3)cc2/C=C(\C#N)c2nc3ccccc3[nH]2)c1 do in these assays?
SARS 3CLpro inh: 0; CCHF vOTU inh: -1; MazEF act: -35; BJeLR lethal: 0; DUSP3 inh: 3

From PubChem BioAssay
